L3MBTL1 block: L3MBTL1 (human) inhibition; AlphaScreen L3MBTL1–H3K9me1 peptide binding; Q9Y468; Potency, µM (top dose mostly 57.1 µM), most hits filed as inhibitors; 230,000 compounds, 0.66% hits; also: nearly all actives have a fitted effect of over 60% in size
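AlphaScreen proximity signal between nickel-chelate acceptor and streptavidin donor beads (final 10 ug/mL) reports binding of 50 nM L3MBTL1 to 75 nM biotin-H3 K9me1 peptide; complex incubated with compounds 30 min at room temperature; cefsulodin titration as control.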
G9a inh: blocks human histone lysine methyltransferase G9a. 350,000 compounds, 8.8% hits. Potency, µM (top dose mostly 102 µM), most hits filed as inhibitors. G9a H3K9 monomethylation, AlphaScreen, 2 h; also: nearly all actives have a fitted effect of over 75% in size
Target sequence (Q96KQ7 913-1193 limits assumed): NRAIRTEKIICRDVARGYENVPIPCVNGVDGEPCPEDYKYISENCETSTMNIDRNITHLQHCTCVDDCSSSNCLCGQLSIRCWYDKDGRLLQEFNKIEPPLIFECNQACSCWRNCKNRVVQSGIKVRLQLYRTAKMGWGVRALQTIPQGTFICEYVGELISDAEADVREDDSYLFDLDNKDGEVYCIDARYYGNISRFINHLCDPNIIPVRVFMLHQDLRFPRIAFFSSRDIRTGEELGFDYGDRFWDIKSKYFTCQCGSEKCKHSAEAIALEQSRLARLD
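G9a (20 nM) was preincubated 15 min with compound, then reacted 2 h at room temperature with 500 nM biotin-H3K9 peptide and 20 µM SAM. Monomethyl-H3K9 detected by AlphaScreen using anti-H3K9me1 antibody.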
HP1b chromo inh: blocks HP1-beta chromodomain binding to methylated histone tails; Potency, µM (top dose mostly 114 µM), actives largely listed as inhibitors; 390,000 compounds, 0.56% hits; P83916; AID 540317; AlphaScreen HP1-beta / biotin-H3K9me3 peptide binding; also: nearly all actives have a fitted effect of over 70% in size
Target sequence (P83916 whole entry, looked up): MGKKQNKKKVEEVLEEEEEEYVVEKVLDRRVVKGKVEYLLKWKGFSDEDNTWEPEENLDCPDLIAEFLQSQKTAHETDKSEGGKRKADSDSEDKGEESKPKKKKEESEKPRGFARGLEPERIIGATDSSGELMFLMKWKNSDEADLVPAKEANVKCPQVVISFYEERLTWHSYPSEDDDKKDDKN
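AlphaScreen: HP1-beta (50 nM) preformed 30 min with biotin-H3(1-18)K9me3 peptide (50 nM) in PBS pH 7.4, 0.01% Tween-20. Compound added for 30 min at RT, then streptavidin donor/nickel chelate acceptor beads (10 ug/mL) for 30 min.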
JMJD2A Tudor inh: JMJD2A Tudor domain (human) inhibition; O75164; AlphaScreen JMJD2A-Tudor / H3K4me3 peptide binding; Potency, µM (top dose mostly 114 µM), hits mostly inhibitors; 390,000 compounds, 4.4% hits; also: nearly all actives have a fitted effect of over 50% in size
BAZ2B inh: blocks human BAZ2B; Potency, µM (series often up to 114 µM), most hits filed as inhibitors; Q9UIF8; 360,000 compounds, 4.4% hits; AlphaScreen BAZ2B-H3K14Ac peptide displacement; also: nearly all actives have a fitted effect of over 60% in size
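AlphaScreen luminescence quantifies BAZ2B engagement of H3K14Ac peptide; the protein and biotinylated peptide are both at 50 nM final, buffer PBS pH 7.4 with 0.01% Tween-20, all steps at room temperature.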
Numbers stand for hits; - = inactive; ? = inconclusive; . = no result given; ! = not active in a repeat; [ ] = dose if it differs, or a comment. This is a sample that favours compounds with a hit; in the whole collection about 11% have one here. Calls follow the shape of the dose curve; as a rule, active = well fitted inhibition curve with a large enough effect; inconclusive = small, poorly fitted or top-dose-only effect; inactive = no such curve, though single readings can be large or run the other way.

SMILES	L3MBTL1 block	G9a inh	HP1b chromo inh	JMJD2A Tudor inh	BAZ2B inh
CCOC(=O)CC1=CCc2c1ccc(OC)c2OC	.	.	-	-	.
c1ccc(-c2cnc(SCCN3CCOCC3)n2CC2CCCO2)cc1 (stereo unspecified)	-	2.51µM	?	3.55µM	20µM
COC(=O)c1c(C)oc(C)c1S(=O)(=O)NC(c1ccccc1)c1ccccc1	.	-	-	-	-
Cc1ccc(-n2c(C)cc(C(=O)COC(=O)c3ccc[nH]c3=O)c2C)cc1	-	-	-	-	?
CN1CCN(C(=S)NC(=O)c2ccc(Br)cc2)CC1	-	39.8µM	-	-	-
CC(CC(=O)NCc1ccc(Cl)cc1Cl)CC1=NS(=O)(=O)c2ccccc2N1 (stereo unspecified)	.	-	-	-	-
O=C(CCN1CCN(c2ccccc2)CC1)c1ccc(Cl)cc1	.	28µM	-	-	-
CCn1c2ccc(C)cc2c2nnc(NN)nc21	-	50.1µM	-	?	?
O=C1NC(=O)/C(=C\c2ccc(Br)o2)S1	.	45µM	-	?	-
CCCC(=O)Nc1sc(C)c(C)c1C#N	-	44.7µM	-	-	-
Oc1ccc(Cl)cc1C1C=C(c2ccc3c(c2)OCO3)NC(c2ccc(Br)cc2)N1 (stereo unspecified)	.	.	-	-	.
CCN(CC)C(=O)Cn1cc(C(=O)C(=O)N2CCN(c3ccc(OC)cc3)CC2)c2ccccc21	.	50µM	-	-	-
CC(C)c1ccc(Nc2nc(Cl)nc(Cl)n2)cc1	-	39.8µM	-	89.1µM	?
CN(CC(=O)Nc1cccc(C(F)(F)F)c1)Cc1ccccc1	.	-	-	-	-
CCCCS(=N)(=O)CC[C@H](N)C(=O)O (stereo partly specified)	.	10µM!	.	.	.
Cc1csc(=O)n1CCC(=O)OCC(=O)Nc1cc(Cl)ccc1[N+](=O)[O-]	-	-[12.7 µM]	?	?	?
CC(=O)Nc1ccc(NC(=O)CCC(=O)c2ccc(C)cc2)cc1	.	-	-	-	-
O=C(Cc1ccc(Cl)cc1)Nc1ncc([N+](=O)[O-])s1	-	35.5µM	-	-	-
CCN(CC)C(=O)c1sc2c(c1C)c(=O)n(-c1ccc(Cl)c(Cl)c1)c(=O)n2Cc1cc(=O)n2ccccc2n1	.	?	-	-	-
COc1ccc(C(C[N+](=O)[O-])c2c(C)cc3ccccn23)c(OC)c1 (stereo unspecified)	.	40µM	-	-	-
CCOC(=O)c1cc2c(C)n(-c3ccc(C)cc3)c(C)c2ccc1=O	-	.	?	?	44.7µM
CC(=O)Oc1ccc(C(=O)[C@H]2[C@H]3C(=O)N(c4ccc(C)cc4C)C(=O)[C@H]3[C@@H]3C=CC=NN32)cc1	-	3.5µM	-	?	-
O=C(NCc1ccccn1)C(=O)C1C(=O)Nc2ccccc21 (stereo unspecified)	.	50µM	-	-	79µM
CCc1ccc2oc(-c3cccc(NC(=O)C(C)(C)Oc4ccc(Br)cc4)c3)nc2c1	.	-	-	-	-
O=C(O)c1c(Cl)nc2ccccn12	-	?	-	-	.
SMILES	L3MBTL1 block	G9a inh	HP1b chromo inh	JMJD2A Tudor inh	BAZ2B inh
Cc1cc(C)c(-c2nc3ccccc3s2)[nH]1	.	50µM	-	-	-
CCOC(=O)C1CCN(c2c(N3CCN(Cc4ccccc4)CC3)c(=O)c2=O)CC1	.	-	-	-	-
Cc1nc2ccc(NC(=S)NC3CC3)cc2nc1C	-	-	-	-	-
O=C(Cn1c(=O)n(-c2ccccc2)c(=O)c2c3c(sc21)CCCC3)Nc1ccc(F)cc1F	.	-	-	-	?
CCn1c(SCC(=O)N/N=C/C=C/c2ccco2)nnc1-c1ccc(OC)cc1	?	35.5µM	-	-	?
Cn1cnc2nc(NCCO)nc(NCc3ccccc3)c21	.	-	.	.	.
COc1ccc(/C=N/NC(=O)CCn2cnc(-c3ccccc3)c2-c2ccccc2)cc1	-	?	?	20µM	25µM
Cc1ccc(CNC(=O)c2c(-c3ccc(Br)cc3)noc2C)o1	.	-	-	-	-
Cc1ccc(C(C)C)cc1OCCn1cncn1	-	11µM	50µM	2.2µM	79µM
